Screening results (PubChem)
Pf apPOL block = Pf-apPOL DNA polymerase inhibition. Recombinant Pf-apPOL, molecular beacon fluorescence, 1.5 h. inhibition, % at 10 µM. 210,000 tested, 0.25% active. AID 1794808
mHTT-CaM PPI inh = mHTT-calmodulin interaction abrogation; 190,000 tested, 3.6% active; P42858; AlphaScreen His-mHTT/GST-CaM binding, luminescence; inhibition, % at 15 µM;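 also: 0% = both proteins with DMSO and 100% = one protein alone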
The depositor's hits bear a star; i = inactive; · = not tested or not shown. The list is not random: actives were taken first. Their share in the collection is about 3.5%. Rule as the data show it: active = inhibition above about 50%; inactive = the rest.

SMILES	Pf apPOL block	mHTT-CaM PPI inh
CC(=O)c1ccc(NC(=O)CN(c2cccc([N+](=O)[O-])c2)S(=O)(=O)c2ccccc2)cc1	7	21
CCN(Cc1ccccc1)S(=O)(=O)c1ccc(F)c(C(=O)Nc2cc(C)ccc2OC)c1	31	-4
COc1ccc(C2=NN(C(=O)c3ccccc3Cl)C(c3cccc([N+](=O)[O-])c3)C2)cc1 (stereo unspecified)	14	31
CN(CCNC(=O)CN1C(=O)/C(=C/c2ccccc2F)Sc2ccccc21)Cc1ccccc1	-1	92*
Cc1ccc(CNC(=O)c2cc(C(C)(C)C)n3nccc3n2)cc1	-2	-88
CCCC(=O)Nc1cc(F)c2nc(N3CCCCC3)ccc2c1	-6	-7
O=C(O)CN1C(=O)C(=Cc2ccc(-c3cccc4c3C(=O)c3ccccc3C4=O)o2)SC1=S	95*	39
CN=C1NC(=O)C(CC(=O)Nc2ccc(C)cc2)S1 (stereo unspecified)	-2	5
Cc1ccc(CCNC(=O)c2ccc3c(c2)nc2n3CCCCC2)cc1	-5	-4
Oc1cccc2ccc(/C=C/c3cc4c(cc3Br)OCO4)nc12	-8	72*
COc1ccc(S(=O)(=O)N2CCN(c3cccc(Cl)c3)CC2)cc1	-16	-8
c1ccc(-c2cnc(-c3cccc4ccccc34)o2)cc1	·	-27
Cc1ccc(NC(=O)Cn2c(-c3ccccc3F)nc3ccccc3c2=O)cc1Cl	-1	12
CC1=CN2C(=NC(=O)CC2(C)C(=O)NCc2ccc(F)cc2)C=C1 (stereo unspecified)	-16	-4
CCOc1ccc2c(C)nc(N=C(N)NC(=O)CC)nc2c1	-1	-5
N#CC1=C(N)Oc2n[nH]c(-c3ccc4c(c3)OCO4)c2C1c1ccc(Cl)cc1 (stereo unspecified)	-4	81*
O=C(c1cnccn1)N1CCN(c2cc(-n3cccn3)ncn2)CC1	0	-10
O=C1N=C(c2ccccc2)S/C1=C\c1cccs1	-11	62*
C#CC1(O)CCC2C3CCc4cc(O)ccc4C3CCC21C (stereo unspecified)	1	0
CC(=O)c1ccc2c3c([nH]c2c1)CCCC3	-6	0
CC(=O)N1c2ccccc2NC2=C(C(=O)CC(c3ccccc3)C2)C1c1cccc([N+](=O)[O-])c1 (stereo unspecified)	-154	9
CC1CCN(c2ccc(N3CCC(C(=O)NCc4ccccn4)CC3)nn2)CC1	-6	71*
COc1ccccc1N(CC(=O)Nc1cccc(Br)c1)S(C)(=O)=O	1	4
CCc1ccc(CNC(=O)C(=O)Nc2ccccc2F)cc1	70*	-4
FC(F)Oc1ccccc1C1CC(c2ccc(I)cc2)Nc2ncnn21 (stereo unspecified)	-3	53*
SMILES	Pf apPOL block	mHTT-CaM PPI inh
NS(=O)(=O)c1ccc(NNC(=O)CCc2ccccc2)cc1	-8	·
CCCCN(C)S(=O)(=O)c1ccc(C(=O)Nc2nc(-c3ccccn3)cs2)cc1	2	86*
Cc1ccc(NC2=C(NCCO)C(=O)c3ccccc3C2=O)cc1	0	67*
O=C1C(=Cc2ccco2)COCC1=Cc1ccco1	8	·
CCN(CC)c1ccc(/C=C2/C(=O)N(c3ccc(C)cc3)N=C2C)cc1	-1	29
CCN(CC)c1ccc(/C=C2\NC(=O)N(Cc3ccccc3F)C2=O)cc1	-50	-7
CN(C)c1ccc(NC(=O)Nc2cn(C)c3ccccc23)cc1	2	56*
CCOc1ccc(/C=C2\CCC(C3CCCC3)C2=O)cc1 (stereo unspecified)	0	-12
O=[N+]([O-])c1ccc(N2CCNCC2)cc1NCc1ccccc1	2	33
O=S(=O)(Nc1ccc(NS(=O)(=O)c2ccc(F)cc2)cc1)c1ccc(F)cc1	-2	4
O=C(COc1cccc(Cl)c1)N1CCN(c2nc(CN3CCOCC3)cs2)CC1	-3	10
O=C(Nc1ccc(Cl)c(Cl)c1)N1CCCN(Cc2ccccc2)C1	16	95*
COC(=O)COc1ccc2c(C)c(-c3cc(OC)ccc3OC)c(=O)oc2c1	-6	8
O=C(CSc1ncn[nH]1)n1c2c(c3ccccc31)CCCC2	5	57*
O=C1CCCC2=C1C(c1cccnc1)Nc1ccc(C(=O)c3ccccc3)cc1N2 (stereo unspecified)	-2	10
COc1cc(Nc2nc(C)nc3sc(C)cc23)cc(OC)c1OC	-10	20
CC(C)(C)C(=O)N1CCCC2(CC(c3cccnc3)=CO2)C1 (stereo unspecified)	-6	-15
CCC(C(=O)NCCOC)n1cc(-c2nc(C)no2)ccc1=O (stereo unspecified)	3	-6
O=C1OC(c2ccccc2Cl)=N/C1=C\C=C\c1ccccc1	-1	53*
CCOC(=O)c1c[nH]c2onc(C)c2c1=O	-5	·
CCC1=NN(C(=O)c2ccc(Cl)cc2)C(O)(C(F)(F)F)C1 (stereo unspecified)	94*	8
O=C1/C(=C/c2cccc([N+](=O)[O-])c2O)Sc2ccccc21	-4	15
COc1ccccc1NC(=O)c1c(NCc2ccncc2)sc2c1CCC(C)C2 (stereo unspecified)	-18	100*
COc1ccccc1Nc1nc(-c2ccccc2)cs1	-1	18
CCN(CC)C(=O)c1cc2c(s1)CCC(C(=O)Nc1ccc(F)cc1F)C2 (stereo unspecified)	-3	1
SMILES	Pf apPOL block	mHTT-CaM PPI inh
COc1ccc(C(=O)Nc2ccc(N3CCCC3)cc2)cc1OC	-9	7
Cc1ccc(-c2nn(-c3cc(N4CCNCC4)ccc3[N+](=O)[O-])c(=O)c3ccccc23)cc1C	0	100*
Cc1ccc(Cl)cc1N1CCN(CCNC(=O)c2csc3c2CCCC3)CC1	0	30
CC(C)n1c(=O)c2c(ncn2Cc2ccc(F)c(F)c2)n(-c2cccc(F)c2)c1=O	-6	38
CC1CCCN(C(=O)c2cc3c(n2C)CCN(Cc2ccccc2)C3)C1 (stereo unspecified)	-2	69*
O=C(Cc1cccs1)OCc1cc(-c2ccc(F)cc2F)on1	2	-99
CCOC(=O)ON1C(=O)c2ccccc2N2COc3ccccc3C12 (stereo unspecified)	·	100*
CN(C)/C=C1\C(=O)N(c2nc3ccccc3s2)N=C1c1ccccc1	-9	-1
N#C/C(=C\c1ccco1)c1nc2ccccc2[nH]1	-8	3
O=C(c1cc(-c2ccccc2)nc2ccccc12)N1CCCC1	8	8
O=C(c1cc(-c2ccco2)[nH]n1)N1CCC(COCc2ccccc2)CC1	0	59*
Cc1cccc(-c2cc3n(n2)CCCN(C(=O)c2cccc(C#N)c2)C3)c1	-4	27
O=C(Cn1cc([N+](=O)[O-])nc1[N+](=O)[O-])Nc1cc(Oc2ccccc2)cc([N+](=O)[O-])c1	0	51*
Cc1nn(C)c2c(N3CCCC(C(=O)NCc4ccc(F)cc4Cl)C3)nccc12 (stereo unspecified)	-6	-2
COc1ccc(C)cc1NC(=O)c1cc(S(=O)(=O)NC2CCCCC2)ccc1F	1	13
O=S(=O)(Nc1nc(SCc2ccc(Cl)cc2)n[nH]1)c1ccc(-c2ccccn2)s1	-9	·
Cc1cc(C)cc(N2CC(C(=O)Nc3ccc(F)cc3)CC2=O)c1 (stereo unspecified)	0	-1
COc1ccc(C(=O)Nc2ccccc2C(=O)NCCCCO)cc1OC	0	2
COc1ccc2c(c1)NC(C)(C)C=C2C	·	18
CCCNc1cc(N2CCC(CCC(=O)NCC(C)C)CC2)ncn1	-9	-3
Cc1ccc2c(c1)c(=O)c(C(=O)O)cn2C	-3	-5
COc1cc(C2=N/C(=C\C=C\c3ccccc3)C(=O)O2)cc(OC)c1OC	1	61*
Cc1ccc(C)c(-c2csc(Nc3ccc(Cl)cc3)n2)c1	-5	67*
CCSc1ccc(C(=O)Nc2ccc(Br)cn2)cc1[N+](=O)[O-]	-2	6
CN1[C@@H](Cc2ccccc2)COc2cc(F)ccc2S1(=O)=O	0	-15
COc1cccc(C(=O)Nc2cccc3cccnc23)c1	-2	-46
